# Where a name gives a salt, the structure may show the parent alone.
# Columns and labels:
# Experiment in all cases: lowest phenotypically active concentration; higher = less potent
# Settings in all cases: treatment time: 24 h
# WPMY1-CANX-COX4 = test system: WPMY1-CANX-COX4
# Method in brief: (§1)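 The reporter lines, fifteen in total and built by gene editing in A549, HepG2 and WPMY1 cells, used BFP for segmentation alongside GFP and RFP/FusionRed markers. Each was treated at 0.3, 1, 3 or 9 µM for 24 h in four wells and then imaged live, with live-cell features normalised to solvent control wells. Deviation meant ≥3 of 4 wells beyond the 95th percentile of control Euclidean distances; reproducibility meant a median replicate Pearson correlation above the 95th percentile of non-replicates. Only conditions meeting both were scored as phenotypically active.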
# HepG2-TUBA1B-RELA = test system: HepG2-TUBA1B-RELA
# Method in brief: as §1
# WPMY1-TUBA1B-RELA = test system: WPMY1-TUBA1B-RELA
# Method in brief: as §1
# A549-ACTB-RAB5A = test system: A549-ACTB-RAB5A
# Method in brief: as §1
# A549-GM130-SQSTM1 = test system: A549-GM130-SQSTM1
# Method in brief: as §1
# A549-TUBA1B-RELA = test system: A549-TUBA1B-RELA
# Method in brief: as §1
# HepG2-CANX-COX4 = test system: HepG2-CANX-COX4
# Method in brief: as §1
# HepG2-ACTB-RAB5A = test system: HepG2-ACTB-RAB5A
# Method in brief: as §1
# A549-CANX-COX4 = test system: A549-CANX-COX4
# Method in brief: as §1
# A549-TP53BP1-CLTA = test system: A549-TP53BP1-CLTA
# Method in brief: as §1
smiles,measurement,setting,value
CCN1C(=O)NC(c2ccccc2)C1=O (stereo not given) [ethotoin],lowest phenotypically active concentration,WPMY1-CANX-COX4,3 µM
O=c1cc(-c2ccc(O)cc2)oc2cc(O)cc(O)c12 [Apigenin],lowest phenotypically active concentration,HepG2-TUBA1B-RELA,9 µM
same,lowest phenotypically active concentration,WPMY1-TUBA1B-RELA,9 µM
O=C(Nc1ccccc1)N1CCC(Cc2cnc3ccccc3c2)CC1,lowest phenotypically active concentration,HepG2-TUBA1B-RELA,9 µM
c1ccc(-c2cnn3cc(-c4ccc(OCCN5CCOCC5)cc4)cnc23)cc1,lowest phenotypically active concentration,HepG2-TUBA1B-RELA,3 µM
COc1ccc(CCN(C)CCCC(C#N)(c2ccc(OC)c(OC)c2)C(C)C)cc1OC (stereo not given) [verapamil],lowest phenotypically active concentration,A549-ACTB-RAB5A,9 µM
same,lowest phenotypically active concentration,A549-GM130-SQSTM1,9 µM
same,lowest phenotypically active concentration,A549-TUBA1B-RELA,9 µM
COc1cc2nc(N3CCN(C(=O)c4ccco4)CC3)nc(N)c2cc1OC [prazosin],lowest phenotypically active concentration,HepG2-CANX-COX4,9 µM
same,lowest phenotypically active concentration,HepG2-TUBA1B-RELA,9 µM
C=C[C@H]1CN2CC[C@H]1C[C@H]2[C@H](O)c1ccnc2ccc(OC)cc12 [Quinine dihydrochloride],lowest phenotypically active concentration,A549-ACTB-RAB5A,9 µM
same,lowest phenotypically active concentration,A549-GM130-SQSTM1,3 µM
CC(C)C(=O)Nc1ncc(-c2cc(C(F)F)nn2-c2c(Cl)cccc2Cl)s1,lowest phenotypically active concentration,A549-ACTB-RAB5A,≤ 0.3 µM
same,lowest phenotypically active concentration,HepG2-ACTB-RAB5A,3 µM
same,lowest phenotypically active concentration,HepG2-CANX-COX4,9 µM
same,lowest phenotypically active concentration,WPMY1-CANX-COX4,3 µM
same,lowest phenotypically active concentration,WPMY1-TUBA1B-RELA,3 µM
O=S(c1ccccc1)c1ccc2nnnn2n1 (stereo not given),lowest phenotypically active concentration,A549-ACTB-RAB5A,9 µM
same,lowest phenotypically active concentration,WPMY1-CANX-COX4,9 µM
same,lowest phenotypically active concentration,WPMY1-TUBA1B-RELA,9 µM
NC(=O)c1sc2c([N+](=O)[O-])cc(C(F)(F)F)cc2[n+]1[O-] [Cyclapolin 9],lowest phenotypically active concentration,WPMY1-TUBA1B-RELA,9 µM
N#Cc1c(NC(=O)c2cccc3ccccc23)sc2c1CCCC2,lowest phenotypically active concentration,A549-CANX-COX4,≤ 0.3 µM
same,lowest phenotypically active concentration,A549-TP53BP1-CLTA,≤ 0.3 µM
same,lowest phenotypically active concentration,HepG2-ACTB-RAB5A,≤ 0.3 µM
same,lowest phenotypically active concentration,HepG2-CANX-COX4,≤ 0.3 µM
same,lowest phenotypically active concentration,HepG2-TUBA1B-RELA,≤ 0.3 µM
same,lowest phenotypically active concentration,WPMY1-CANX-COX4,≤ 0.3 µM
same,lowest phenotypically active concentration,WPMY1-TUBA1B-RELA,≤ 0.3 µM
CN1C/C(=C/c2ccc(B(O)O)cc2)C(=O)/C(=C/c2ccc(B(O)O)cc2)C1,lowest phenotypically active concentration,A549-CANX-COX4,≤ 0.3 µM
same,lowest phenotypically active concentration,A549-TP53BP1-CLTA,≤ 0.3 µM
same,lowest phenotypically active concentration,HepG2-ACTB-RAB5A,≤ 0.3 µM
same,lowest phenotypically active concentration,HepG2-CANX-COX4,3 µM
same,lowest phenotypically active concentration,HepG2-TUBA1B-RELA,3 µM
same,lowest phenotypically active concentration,WPMY1-CANX-COX4,3 µM
same,lowest phenotypically active concentration,WPMY1-TUBA1B-RELA,3 µM
Cc1nc(NC(=O)N2CCC[C@H]2C(N)=O)sc1-c1ccnc(C(C)(C)C(F)(F)F)c1 [alpelisib],lowest phenotypically active concentration,A549-CANX-COX4,3 µM
same,lowest phenotypically active concentration,A549-TP53BP1-CLTA,9 µM
same,lowest phenotypically active concentration,HepG2-ACTB-RAB5A,1 µM
same,lowest phenotypically active concentration,HepG2-CANX-COX4,≤ 0.3 µM
same,lowest phenotypically active concentration,HepG2-TUBA1B-RELA,1 µM
same,lowest phenotypically active concentration,WPMY1-CANX-COX4,3 µM
same,lowest phenotypically active concentration,WPMY1-TUBA1B-RELA,9 µM
Nc1ccn([C@@H]2O[C@H](CO)[C@@H](O)C2(F)F)c(=O)n1 [gemcitabine],lowest phenotypically active concentration,A549-CANX-COX4,≤ 0.3 µM
same,lowest phenotypically active concentration,A549-TP53BP1-CLTA,≤ 0.3 µM
same,lowest phenotypically active concentration,HepG2-ACTB-RAB5A,≤ 0.3 µM
same,lowest phenotypically active concentration,HepG2-CANX-COX4,≤ 0.3 µM
same,lowest phenotypically active concentration,HepG2-TUBA1B-RELA,≤ 0.3 µM
same,lowest phenotypically active concentration,WPMY1-CANX-COX4,≤ 0.3 µM
same,lowest phenotypically active concentration,WPMY1-TUBA1B-RELA,≤ 0.3 µM
COc1cc([C@@H]2c3cc4c(cc3[C@@H](O[C@@H]3O[C@@H]5CO[C@@H](C)O[C@H]5[C@H](O)[C@H]3O)[C@H]3COC(=O)[C@H]23)OCO4)cc(OC)c1O [etoposide],lowest phenotypically active concentration,A549-CANX-COX4,1 µM
same,lowest phenotypically active concentration,A549-TP53BP1-CLTA,≤ 0.3 µM
same,lowest phenotypically active concentration,HepG2-ACTB-RAB5A,1 µM
same,lowest phenotypically active concentration,HepG2-CANX-COX4,1 µM
same,lowest phenotypically active concentration,HepG2-TUBA1B-RELA,1 µM
same,lowest phenotypically active concentration,WPMY1-CANX-COX4,1 µM
same,lowest phenotypically active concentration,WPMY1-TUBA1B-RELA,≤ 0.3 µM
Cc1nc(NC(=O)N2CCC[C@H]2C(N)=O)sc1-c1csc(C(C)(C)C)n1,lowest phenotypically active concentration,A549-TP53BP1-CLTA,9 µM
same,lowest phenotypically active concentration,HepG2-ACTB-RAB5A,3 µM
same,lowest phenotypically active concentration,HepG2-CANX-COX4,3 µM
same,lowest phenotypically active concentration,HepG2-TUBA1B-RELA,3 µM
same,lowest phenotypically active concentration,WPMY1-CANX-COX4,9 µM
Nc1cc(C(F)(F)F)c(-c2cc(N3CCOCC3)nc(N3CCOCC3)n2)cn1 [buparlisib],lowest phenotypically active concentration,A549-CANX-COX4,1 µM
same,lowest phenotypically active concentration,A549-TP53BP1-CLTA,1 µM
same,lowest phenotypically active concentration,HepG2-ACTB-RAB5A,1 µM
same,lowest phenotypically active concentration,HepG2-CANX-COX4,1 µM
same,lowest phenotypically active concentration,HepG2-TUBA1B-RELA,3 µM
same,lowest phenotypically active concentration,WPMY1-CANX-COX4,1 µM
same,lowest phenotypically active concentration,WPMY1-TUBA1B-RELA,3 µM
C/C(=C/c1ccc(C(=O)O)cc1)c1ccc2c(c1)C(C)(C)CCC2(C)C,lowest phenotypically active concentration,WPMY1-CANX-COX4,9 µM
CCCCC1C(=O)N(c2ccccc2)N(c2ccc(O)cc2)C1=O (stereo not given) [oxyphenbutazone],lowest phenotypically active concentration,WPMY1-TUBA1B-RELA,9 µM
